We go through six sequences from publication PMC8384837, “Expanding the binding specificity for RNA recognition by a PUF domain”.

The first experiment has as its target PUM1 PUF domain R1-RAT (Homo sapiens, UniProt Q14671 828-1176, S863R;R864A;Q867T). The experiment is described as follows: yeast three-hybrid, YBZ-1, SC-Leu-His + 0.5 mM 3-AT, 4 days. The settings on record: tags: N-Gal4 AD-HA kept; label: inside an RPR1-promoter hybrid RNA with tandem MS2 sites; ssRNA. A digest of the protocol: (§1)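 Pumilio-1 PUF domain libraries, randomized (NNK) at the three base-contacting residues of each repeat, were co-expressed with matching RNA elements from a centromeric plasmid in strain YBZ-1 (LexA–MS2 coat fusion, HIS3 reporter). Transformants were plated on SC-Leu (input) and SC-Leu-His + 0.5 mM 3-AT (selection) for four days, and repeat regions were PCR-amplified and Illumina-sequenced. The interaction score is the log2 change in variant frequency from input to selection, with pseudocount 1 where absent.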
“GGCUAGAACUAGUGGAUCCCCCGGCGCCCGGCGGCUCGAGCCCGGGUAAGUGUAAAUUGUCUGCAUGCCGCCGGGCGCCAUGCCUGCAGGUCGACUCUAGAAAACAUG”: the binding signal is 3.04 log2 enrichment (interaction score).

Regarding “GGCUAGAACUAGUGGAUCCCCCGGCGCCCGGCGGCUCGAGCCCGGGUAAGUGUAAAUCGUCUGCAUGCCGCCGGGCGCCAUGCCUGCAGGUCGACUCUAGAAAACAUG”, the binding signal was 4.37 log2 enrichment (interaction score).

As for “GGCUAGAACUAGUGGAUCCCCCGGCGCCCGGCGGCUCGAGCCCGGGUAAGUGUAAAUGGUCUGCAUGCCGCCGGGCGCCAUGCCUGCAGGUCGACUCUAGAAAACAUG”, the binding signal is 2.45 log2 enrichment (interaction score).

The target in the next experiment is PUM1 PUF domain R4-GPG (Homo sapiens, UniProt Q14671 828-1176, N971G;H972P;Q975G). The experiment is described as above. The settings on record: tags: N-Gal4 AD-HA kept; label: inside an RPR1-promoter hybrid RNA with tandem MS2 sites; ssRNA. A digest of the protocol: as §1
As to “GGCUAGAACUAGUGGAUCCCCCGGCGCCCGGCGGCUCGAGCCCGGGUAAGUGUAUAUAGUCUGCAUGCCGCCGGGCGCCAUGCCUGCAGGUCGACUCUAGAAAACAUG”, the binding signal was 2.98 log2 enrichment (interaction score).

Regarding “GGCUAGAACUAGUGGAUCCCCCGGCGCCCGGCGGCUCGAGCCCGGGUAAGUGUACAUAGUCUGCAUGCCGCCGGGCGCCAUGCCUGCAGGUCGACUCUAGAAAACAUG”, the binding signal was 2.28 log2 enrichment (interaction score).

Regarding “GGCUAGAACUAGUGGAUCCCCCGGCGCCCGGCGGCUCGAGCCCGGGUAAGUGUAAAUAGUCUGCAUGCCGCCGGGCGCCAUGCCUGCAGGUCGACUCUAGAAAACAUG”, the binding signal was 5.02 log2 enrichment (interaction score).
